Data on 28 compounds can be found in PubChem BioAssay (NCATS).

SMILES strings stand for the structures. Values joined by “and” are separate entries in the source; they are usually repeats but may differ in a detail not shown here. Equal entries are not always repeated. Results filed as inconclusive are left out. Active and inactive are the calls of the source. The call rests on the fitted dose curve; in most records, active means well fitted inhibition curve with a large enough effect; inconclusive means small, poorly fitted or top-dose-only effect; inactive means flat fitted curve, though single readings scatter.
On the % scale 0 is the no-effect control and ±100 the full control effect; potency means the concentration at half of the fitted maximal effect.

The experiment is described as follows: Primary qHTS for inhibitors of nuclear receptor binding SET domain protein 2 (NSD2) in an isogenic RCH-ACV NSD2 p.E1099K mutant (9B) (AID 1645876). Further: nearly all actives have a fitted effect of over 70% in size. The conditions noted are these: RCH-ACV (leukaemia line) NSD2 E1099K (9B) viability, CellTiter-Glo, 72 h; series mostly up to 44.9 µM; activity change, negative = viability loss: at the top concentration. (In general: qHTS replaces the single test concentration by a dilution series.)
For the compound `CC(C)C[C@@H]1NC(=O)[C@@H]2C[C@@]34C[C@@H]5[C@@]6(C)CCCC(C)(C)C6CC[C@@]5(C)N(c5ccccc53)[C@H]4N2C1=O` (stereo partly drawn), the Potency was 3.55 µM (active).

Turning to `C=C1C(=O)OC2/C=C(\CO)CC/C=C(\C=O)C(O)C(OC(=O)C(C)CC)C12` (stereo not drawn), the Potency is 5.67 µM (active).

Regarding `CC1OC(=O)C[C@@H]2C(C(=O)O)=CO[C@@H](O[C@H]3O[C@H](CO)[C@@H](O)[C@H](O)[C@H]3O)[C@H]12` (stereo partly drawn), the “activity change, negative = viability loss” value is 0.206% (inactive).

With `CC1CC(=O)C2=C(C1)C1OC1C1(O)C2C(=O)c2cccc(O)c2C1O` (stereo not drawn), the “activity change, negative = viability loss” value is -94% (inactive).

On to `CC1(C)C2CCC(CO[C@@H]3O[C@H](CO[C@@H]4OC[C@](O)(CO)[C@H]4O)[C@@H](O)[C@H](O)[C@H]3O)C1C2` (stereo partly drawn), for which the “outcome” value was “inactive [at 17.3 µM]”.

As for `Cn1cc(-c2cnn3c(N)c(Br)c(C4CCCNC4)nc23)cn1` (stereo not drawn), the Potency is 1.18 µM (active).

As for `CC[C@@H](C)Nc1cc(C(=O)NC2CC3CCC(C2)N3c2ccc(C(=O)C3CC3)cn2)c(C)cc1C(N)=O` (stereo partly drawn), the Potency is 0.118 µM (active).

`OC1C=C2C3CN(Cc4cc5c(cc43)OCO5)C2CC1O` (stereo not drawn): the Potency was 6.49 µM (active).

As for `C=C1C(=O)O[C@@H]2[C@H]1CCC(C)=C(CCC(=O)O)[C@@]2(C)O`, the Potency is 20.5 µM (active).

For the compound `C=CS(=O)(=O)NC1CCN(C(=O)CNc2cc(I)c(Cl)cc2OC)CC1`, the Potency is 4.59 µM (active).

For `COc1ccc(CCO[C@@H]2O[C@H](CO[C@H]3OC[C@](O)(CO)[C@H]3O)[C@@H](OC(=O)/C=C/c3ccc(O)c(O)c3)[C@H](O[C@@H]3O[C@@H](C)[C@H](O)[C@@H](O)[C@H]3O)[C@H]2O)cc1OC`, the Potency was 6.08 µM (active).

In the case of `Nc1nc(Cl)nc2c1ncn2C1OC(CO)C(O)C1F` (stereo not drawn), the Potency was 0.0092 µM (active).

`CC1(C)CCC2(C(=O)OC3OC(COC4OC(CO)C(O)C(O)C4O)C(O)C(O)C3O)CCC3(C)C(=CCC4C5(C)CCC(OC6OCC(O)C(O)C6O)C(C)(C)C5CCC43C)C2C1O` (stereo not drawn): the activity change, negative = viability loss was -12.3% [at 9.23 µM] (inactive).

For `COC(=O)C1=CO[C@@H](O[C@@H]2O[C@H](CO)[C@@H](O)[C@H](O)[C@H]2O)[C@H]2[C@@H]1C=C[C@]21C=C([C@H](C)OC(=O)/C=C/c2ccc(O)cc2)C(=O)O1`, the Potency is 0.383 µM (active).

With `COc1cc(O)c2c(c1)C1OC1C[C@H](O)[C@H](O)C(=O)/C=C\C[C@H](C)OC2=O` (stereo partly drawn), the Potency was 3.25 µM (active).

`CC(=O)OC[C@]12[C@H](OC(C)=O)C(=O)[C@@H]3[C@@H](O)[C@@]14O[C@@]3(C)COC(=O)c1cccnc1[C@@H](C)[C@H](C)C(=O)O[C@@H]([C@H](O)[C@@H]2OC(C)=O)[C@]4(C)O`: the Potency is 5.41 µM (active).

As to `COc1cc2c(NC3CCN(C(C)C)CC3)nc(N3CCC(F)(F)CC3)nc2cc1OCCCN1CCCC1`, the Potency is 20.5 µM (active).

As to `C=C1C(=O)OC2C(OC(=O)C=C(C)C)C(C)=C3C(=O)C=C(C)C3C(O)C12` (stereo not drawn), the Potency is 10.1 µM (active).

For the compound `C/C(=C/CO)CCC1C(C)CCC2C(C)(C)CCCC12C` (stereo not drawn), the “activity change, negative = viability loss” value was -6.61% (inactive).

`C=C(C(=O)O[C@H]1C/C(C)=C/CC/C(CO)=C/[C@H]2OC(=O)C(=C)[C@H]12)C(O)CO` (stereo partly drawn): the Potency was 7.13 µM (active).

For the compound `CN1CC[C@@H](c2c(O)cc(O)c3c(=O)cc(-c4ccc(C(F)(F)F)cc4Cl)oc23)[C@@H]1CO`, the Potency is 18.6 µM (active).

Take `C/C(=C\CCC(C)C1=CCC2(C)OC3=C(CC12)C(=O)C(O)CC3)CO` (stereo not drawn): the “activity change, negative = viability loss” value was -17.2% (inactive).

In the case of `CN1CCN(C2CCN(C(=O)Nc3cc(Oc4ccc(NC(=O)C5(C(=O)Nc6ccc(F)cc6)CC5)c(F)c4)ccn3)CC2)CC1`, the Potency is 6.49 µM (active) and 11.8 µM (active).

For the compound `COc1cc([C@H]2O[C@H](c3cc(OC)c4c(c3)OCO4)[C@H](C)[C@H]2C)cc(OC)c1OC`, the Potency was 3.55 µM (active).

In the case of `Cc1cc(C(=O)Nc2cc(Oc3ccc4nc(NC(=O)C5CC5)cn4n3)ccc2C)n(C)n1`, the Potency is 13.2 µM (active).

For `COc1cccc(NCCC2(c3ccccc3)CC(C)(C)OC(C)(C)C2)c1`, the “activity change, negative = viability loss” value was -2.86% (inactive).

Turning to `C=CC(C)(O)CC/C=C(\C)C(=O)OC1C(O)C(CO)OC(OC(=O)C23CCC(C)(C)CC2C2=CCC4C5(C)CCC(OC6OC(COC7OCC(OC(C)=O)C(O)C7OC7OC(COC(C)=O)C(O)C(O)C7OC(C)=O)C(O)C(O)C6OC6OCC(O)C(O)C6O)C(C)(C)C5CCC4(C)C2(C)C(O)C3O)C1OC1OCC(OC2OCC(O)C(OC3OCC(O)C(O)C3O)C2O)C(O)C1O` (stereo not drawn), the Potency was 0.792 µM (active).

As to `COc1ccc(-c2ccccc2)cc1NS(=O)(=O)c1cc(Cl)cc(Cl)c1O`, the “activity change, negative = viability loss” value is -16.3% [at 17.3 µM] (inactive).
